Assay results: ChEMBL document CHEMBL4513216, “Probing the Open Global Health Chemical Diversity Library for Multistage-Active Starting Points for Next-Generation Antimalarials” (ACS Infect Dis, 2020)
Hit rate of the full screen: of about 68,000 compounds, about 2,700 (4%) showed an effect of 50% or more. Shown is part of a subset that was picked to be rich in strong results.

tested on: Plasmodium berghei; assay: Screen against P. berghei liver stage (PbLuc), transformed with Luciferase, at 2uM; format: functional, HepG2; conditions: tested at 2 uM

Structure (SMILES) | INHIBITION
CCn1nc(C)c(CCNC(=O)C2CCCN(C(=O)N(C)C)C2)c1C (stereo not drawn) | -17.7%
c1cnc(N2CCC3(CCCN(Cc4ccncc4)C3)CC2)nc1 | 4.89%
CCN1CCN(C(=O)NCc2cc[nH]n2)CC1 | 56.02%
Cc1cc2c(N)nc(=O)n(CC(=O)Nc3cccc(Cl)c3)c2s1 | 6.05%
COCc1ncc(CN2CCC3(CCNC(=O)CC3)CC2)cn1 | 53.55%
CNC(=O)CCc1cc(C)nc(C2CCN(c3ccccc3)CC2)c1 | -107.54%
O=C([C@@H]1COC[C@H]2CN(C3CCCC3)C[C@H]21)N1CCC(F)CC1 | 9.45%
CCOc1ncnc2c1CCN(C(=O)c1ccncc1F)CC2 | 28.85%
CCc1ccc2c(c1)C(CCNC(=O)Cc1ccc(F)cc1)C(=O)N2 (stereo not drawn) | 33.22%
Cc1nn(C)cc1C(=O)N1CCCn2nc(CN3CC[C@H](F)C3)cc2C1 | -11.76%
CCN1CC(C(=O)NCc2ccccc2-n2cccn2)CC1=O (stereo not drawn) | 24.91%
CC(C)N(C)C(=O)CSCc1ccc(S(=O)(=O)N(C)C)o1 | 30.34%
CC(=O)N1CCC2(CC1)C(=O)N(CC1CC1)c1ccccc12 | 24.15%
CN(C(=O)CCNC(=O)C1COc2ccccc21)c1ccccc1 (stereo not drawn) | -0.3%
O=C(c1nc(=O)[nH][nH]1)N1CCCCCC1 | 33.9%
CCc1nc(NC(=O)NCCc2cscn2)nn1C | 1.88%
CCc1nccn1C1CCCN(C(=O)c2cnn3ccc(C)nc23)C1 (stereo not drawn) | -14.3%
CCOCCN1CCN(C=C2NN=C(c3occc3C)O2)CC1CC (stereo not drawn) | 24.82%
COCCN1C[C@@H]2CN(Cc3cccc(C)n3)C[C@@H]2C1=O | 39.92%
Cn1ncc(C(=O)OCC2CC(=O)N(c3ccccc3)C2)c1C(F)F (stereo not drawn) | 26.62%
O=C(c1cc(F)ccc1O)N1CCN(C(=O)C2CCC2)CC1 | -10%
CCN1CCC2(CCN(c3ncccn3)CC2)C1=O | 32.05%
Cc1ncc(CNC(=O)N(C)C2CCN(c3ccccc3)C2=O)s1 (stereo not drawn) | -16.12%
CCC1=NOC(CNCc2cnc(-c3ccccc3C)s2)C1 (stereo not drawn) | -31.79%
CCn1ccc(NS(=O)(=O)c2cccc(COC)c2)n1 | -85.71%
Cn1nc2c(cc1=O)CN(c1ncnc3ccsc13)CC2 | -37.96%
Cn1[nH]c(C2CCC2)c(-c2ccc3c(c2)OCO3)c1=N | 14.06%

Structure (SMILES) | INHIBITION
O=C(NCC1CC1)C1CCC2(CN(C(=O)c3ccno3)C2)O1 (stereo not drawn) | -33.57%
CCCNc1ncc(CN2CCC3(CCNC(=O)CC3)CC2)cn1 | 56.78%
CC(=O)N1CCN([C@@H]2CCC[C@@H](NC(=O)c3cccnc3)[C@H]2O)CC1 | 20.44%
Cc1nc(C)n(CCC(=O)N2CCc3ncc(Cl)cc3C2)n1 | 40.31%
CN1CCO[C@@H]2CN(C(=O)NCc3ccccc3)CC[C@@H]2C1 | 69.86%
O=C(CN1CCC(C(=O)c2cc(F)ccc2F)CC1)NC1CCCC1 | -21.84%
CCCc1noc(C2CCN(S(=O)(=O)c3cccs3)CC2)n1 | -64.06%
O=C(Cc1ccc2c(c1)OCCO2)N1CCCC(n2cccn2)C1 (stereo not drawn) | 56.12%
Cc1nc(CNCC2CCCN2c2cccnn2)no1 (stereo not drawn) | -12.31%
COc1ccc(CCN2C(=O)O[C@@H]3CN(C)C[C@@H]32)cc1 | -7.29%
CN1CCN(C(=O)[C@H]2CC[C@@H]3[C@@H](CCN3Cc3nccs3)O2)CC1 | 1.78%
CSCCC(=O)N1CCN(CC(O)C(C)(C)C)CC1 (stereo not drawn) | 32.1%
CNC(=O)N1CCc2cc(C(=O)NCC3CC3)c(NC(C)C)nc2CC1 | 11.9%
CC(=O)N1CCN(CC(C)(O)c2cccc(C(F)(F)F)c2)CC1 (stereo not drawn) | 1.63%
CN1CCCC2(CC1)CCN(C(=O)CCc1ccccc1F)CC2 | 50.59%
Cc1ccc(C)c(CS(=O)(=O)CC(=O)NCCCOC(C)C)c1 | 22.1%
Cc1ccc(N2CC[C@H]3O[C@@H](C(=O)N4CCCO4)CC[C@H]32)nn1 | -28.58%
c1ccc(Cc2cccc(C3CCCN3C3CCOCC3)n2)cc1 (stereo not drawn) | 44.16%
Cc1nnc(N2CCCC(CS(N)(=O)=O)C2)c(C#N)c1C (stereo not drawn) | 57.79%
COC(=O)c1cccc2nc([C@H]3CCN(Cc4ccccc4)C3)oc12 | 1.29%
Cc1ccc(N2CCC3(CN(Cc4cccs4)CCC3(F)F)C2)nn1 (stereo not drawn) | -17.41%
O=C1CSC(c2ccc(Cl)cc2Cl)c2c(n(C3CCOCC3)[nH]c2=O)N1 (stereo not drawn) | 5.47%
COc1ccc(CN2CCC3(CC(=O)N(c4cccc(F)c4)C3)C2)cc1 (stereo not drawn) | 40.4%
Cn1cccc1C(=O)N1CCO[C@@H]2CN(Cc3ccco3)C[C@@H]2C1 | 35.64%
CCn1cnnc1CCNC(=O)CCNC(=O)c1ccccc1F | 52.98%
CCC(CC)n1nc(C)cc1NC(=O)C1CCCO1 (stereo not drawn) | 53.61%
